This note sets out measurements from PubChem BioAssay (Tox21).

The nature of assay [1]: qHTS assay to test for compound auto fluorescence at 535 nm (green) in HEK293 cells (AID 720680).
The nature of assay [2]: qHTS assay to test for compound auto fluorescence at 460 nm (blue) in HEK293 cell free culture (AID 720681). In short, it runs like this:
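Compounds were added to cell-free DMEM with 10% FBS and fluorescence read directly. The blue channel used 405 nm excitation and 460 nm emission, with triamterene as the reference fluorophore.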

Assay [3] can be described thus: qHTS assay to test for compound auto fluorescence at 535 nm (green) in HEK293 cell free culture (AID 720682). In short, it runs like this: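 Read-out: 485/535 nm fluorescence intensity, calibrated against fluorescein. Medium only (DMEM + 10% FBS, no cells); test compound or DMSO vehicle added by pintool before plate reading.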
Assay [4] in a line: qHTS assay to test for compound auto fluorescence at 590 nm (red) in HEK293 cell free culture (AID 720683). An outline of the steps:
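Cell-free wells of DMEM with 10% FBS received compound, and intrinsic fluorescence was read at excitation/emission 540/590 nm. Values expressed as equivalence to Rose Bengal sodium.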
A general note: Quantitative high-throughput screening tests each substance at several concentrations.

Assay [5] is described as follows: qHTS assay to test for compound auto fluorescence at 590 nm (red) in HepG2 cell free culture (AID 720684). In short, it runs like this:
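Compound was pinned into wells holding MEM with 10% FBS and no cells, and red fluorescence was read at Ex/Em 540/590 nm. Signal is expressed as auto fluorescence equivalency relative to Rose Bengal sodium.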

The nature of assay [6]: qHTS assay to test for compound auto fluorescence at 460 nm (blue) in HepG2 cell free culture (AID 720685). In short, it runs like this: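 Compound (23 nL) or DMSO pinned into cell-free MEM with 10% FBS; blue fluorescence read at 405/460 nm excitation/emission, expressed as auto-fluorescence equivalency to triamterene.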
Assay [7] can be described thus: qHTS assay to test for compound auto fluorescence at 535 nm (green) in HepG2 cell free culture (AID 720686).
A short description of assay [8]: qHTS assay to test for compound auto fluorescence at 460 nm (blue) in HepG2 cells (AID 720687). In short, it runs like this:
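HepG2 cells in MEM with 10% FBS, attached overnight at 37 C, were exposed to compound or DMSO for 1 hr at 37 C, 5% CO2. Blue fluorescence was read at 405/460 nm, with triamterene as reference fluorophore.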

For assay [9], the target named is Glucocorticoid receptor (Homo sapiens) (UniProt P04150). Put plainly: qHTS assay to identify small molecule agonists of the glucocorticoid receptor (GR) signaling pathway (AID 720691; active = well fitted activation curve with a large enough effect in the signal ratio in the repeat runs, not every such curve was filed as active; the % refers to the signal ratio). The following applies: GR-bla HeLa, beta-lactamase reporter ratio, 18 h; activation: at 62.4 µM (top of the series). An outline of the steps:
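Beta-lactamase reporter activity, read as fluorescence intensity, was measured in GR-bla HeLa cells exposed to compounds for 18 h at 37 C and then loaded with LiveBLAzer B/G FRET substrate for 2 h at room temperature.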

The target is the same in assay [10]. Put plainly: qHTS assay to identify small molecule antagonists of the glucocorticoid receptor (GR) signaling pathway (AID 720692; active = well fitted inhibition curve with a large enough effect in the signal ratio in the repeat runs, not every such curve was filed as active; the % refers to the signal ratio; also: potency is read from the fitted curve at half-maximal effect). An outline of the steps:
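Fluorescence from cleaved LiveBLAzer B/G FRET substrate reports GRE-driven beta-lactamase in HeLa cells; compounds are tested against 5 nM dexamethasone (final) over 18 h at 37 C, substrate incubation 2 h at room temperature.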

Each structure is given as a SMILES string. Records with an inconclusive call do not appear. Calls of active or inactive are those of the source. Unless noted, calls follow the shape of the dose curve; as a rule, active = well fitted curve in the direction sought with a large enough effect in the repeat runs; inconclusive = weak or mixed curves; inactive = flat fitted curve, though single readings scatter. Positions of bridges follow the written chain, without caps; N, C: chain ends. Non-standard residues stand in square brackets, D forms with d. Residues, ends and D or L forms follow the SMILES beside them. Orn = NCCC[C@H](N)C(=O)O; Mpa = O=C(O)CCS

Sequence of Glucocorticoid receptor (Homo sapiens) (P04150 whole entry, looked up): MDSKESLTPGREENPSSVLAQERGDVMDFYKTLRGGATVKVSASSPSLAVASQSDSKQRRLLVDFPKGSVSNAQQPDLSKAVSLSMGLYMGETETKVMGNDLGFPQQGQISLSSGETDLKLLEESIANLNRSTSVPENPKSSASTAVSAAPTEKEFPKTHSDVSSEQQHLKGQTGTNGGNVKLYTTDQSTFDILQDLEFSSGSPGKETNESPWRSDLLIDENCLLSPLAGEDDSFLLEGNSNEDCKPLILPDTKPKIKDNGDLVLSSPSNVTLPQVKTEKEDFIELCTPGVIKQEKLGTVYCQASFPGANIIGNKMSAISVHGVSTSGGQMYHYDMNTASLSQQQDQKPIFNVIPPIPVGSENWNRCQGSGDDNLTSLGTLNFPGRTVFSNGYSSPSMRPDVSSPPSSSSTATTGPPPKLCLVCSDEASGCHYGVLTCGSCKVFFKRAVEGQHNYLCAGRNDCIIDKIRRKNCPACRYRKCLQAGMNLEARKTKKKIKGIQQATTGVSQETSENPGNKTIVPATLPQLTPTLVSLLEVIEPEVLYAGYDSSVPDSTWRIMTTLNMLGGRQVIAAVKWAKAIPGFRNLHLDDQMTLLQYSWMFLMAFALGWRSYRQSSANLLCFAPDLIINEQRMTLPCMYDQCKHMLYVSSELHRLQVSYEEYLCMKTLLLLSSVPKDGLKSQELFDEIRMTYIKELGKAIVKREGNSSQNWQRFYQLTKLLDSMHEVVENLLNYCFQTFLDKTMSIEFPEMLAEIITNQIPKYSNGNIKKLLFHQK

Take `C[N+](C)(CCCCCC[N+](C)(C)C1c2ccccc2-c2ccccc21)C1c2ccccc2-c2ccccc21`: the Potency entry in [1], in [2], in [3], in [4], in [5] and in assay [7] was “inactive” in each case. The Potency entry in assay [9] and in [10] was “inactive” each time. The compound was called inactive in assay [6] and in [8].
As to `CCCCc1cc2c(=O)c(C(=O)OC)c[nH]c2cc1OCc1ccccc1`, the Potency result in assay [1], in assay [2], in [3], in assay [4], in assay [5] and in assay [7] was “inactive” in each case. Moreover, the Potency result in assay [9] and in assay [10] was “inactive” each time. Moreover, the compound was called inactive in assay [6] and in assay [8].
With `C/C(=C(\CCOC(=O)c1ccccc1)SS/C(CCOC(=O)c1ccccc1)=C(/C)N(C=O)Cc1cnc(C)nc1N)N(C=O)Cc1cnc(C)nc1N`, the Potency entry in assay [1], in assay [2], in assay [3], in assay [4], in assay [5] and in assay [7] was “inactive” each time. Moreover, the Potency result in assay [9] and in [10] was “inactive” each time. Moreover, the outcome in assay [6] and in [8] was inactive.
Turning to `CCC(C)[C@@H](N)C(=O)O` (stereo not given in full), the Potency result in assay [1], in [2], in [3], in [4], in assay [5] and in assay [7] was “inactive” in each case. The Potency result in assay [9] and in assay [10] was “inactive” each time. Also, the compound was classed as inactive in assay [6] and in assay [8].
In the case of `CS(=O)(=O)c1ccc(C2=C(c3ccccc3)C(=O)OC2)cc1`, the Potency result in assay [1], in [2], in assay [3], in assay [4], in assay [5] and in assay [7] was “inactive” each time. In addition, the Potency entry in assay [9] and in assay [10] was “inactive” throughout. For the same compound, the result in assay [6] and in [8] was inactive.
Consider `CN1CCN(C2=Nc3ccccc3Cc3ccccc32)CC1`, for which the Potency entry in assay [1], in [2], in assay [3], in assay [4], in assay [5] and in assay [7] was “inactive” in each case. Also, the Potency result in assay [9] and in [10] was “inactive” each time. For the same compound, the outcome in assay [6] and in assay [8] was inactive.
`OCCN1CCN(CC/C=C2/c3ccccc3Sc3ccc(Cl)cc32)CC1`: the Potency entry in assay [1], in [2], in assay [3], in assay [4], in assay [5] and in assay [7] was “inactive” throughout. Also, the Potency entry in [9] and in [10] was “inactive” each time. The call in assay [6] and in assay [8] was inactive.
Turning to `CCOc1cc(-c2nccc3cc(OC)c(OC)cc23)cc(OCC)c1OCC`, the Potency entry in [1], in [2], in [3], in assay [4], in [5] and in assay [7] was “inactive” each time. Also, the Potency entry in [9] and in [10] was “inactive” each time. The compound was classed as inactive in assay [6] and in assay [8].
As for `CC(C)CN(C[C@@H](OP(=O)(O)O)[C@H](Cc1ccccc1)NC(=O)O[C@H]1CCOC1)S(=O)(=O)c1ccc(N)cc1`, the Potency result in [1], in assay [2], in assay [3], in assay [4], in assay [5] and in assay [7] was “inactive” throughout. The Potency result in assay [9] and in assay [10] was “inactive” in each case. Moreover, the compound was classed as inactive in [6] and in assay [8].
As to `CN=C(NC)NCc1ccccc1`, the Potency result in [1], in assay [2], in assay [3], in [4], in assay [5] and in assay [7] was “inactive” in each case. The Potency entry in assay [9] and in assay [10] was “inactive” in each case. In addition, the result in [6] and in assay [8] was inactive.
For the compound `CC(=O)Nc1c(I)c(C(=O)O)c(I)c(N(C)C(C)=O)c1I`, the Potency result in assay [1], in assay [2], in [3], in assay [4], in assay [5] and in assay [7] was “inactive” in each case. The Potency entry in [9] and in assay [10] was “inactive” each time. Also, the result in assay [6] and in assay [8] was inactive.
As to `COc1cc(C[C@@H]2NCCc3cc(O)c(O)cc32)cc(OC)c1OC`, the Potency entry in assay [1], in assay [2], in [3], in [4], in [5] and in assay [7] was “inactive” each time. Further, the Potency result in [9] and in assay [10] was “inactive” throughout. Moreover, the outcome in assay [6] and in assay [8] was inactive.
Regarding `CCC(C)(C)OC(=O)N[C@@H](Cc1c[nH]c2ccccc12)C(=O)N[C@@H](CCSC)C(=O)N[C@@H](CC(=O)O)C(=O)N[C@@H](Cc1ccccc1)C(N)=O`, the Potency entry in [1], in assay [2], in assay [3], in assay [4], in assay [5] and in [7] was “inactive” each time. Besides, the Potency result in [9] and in assay [10] was “inactive” each time. The compound was called inactive in assay [6] and in assay [8].
For the compound `CCOc1ccc(C[C@H]2NC(=O)CCSSC[C@@H](C(=O)N3CCC[C@H]3C(=O)N[C@@H](CCCN)C(=O)NCC(N)=O)NC(=O)[C@H](CC(N)=O)NC(=O)[C@H]([C@@H](C)O)NC(=O)[C@H]([C@@H](C)CC)NC2=O)cc1` ([Mpa][dY](Et)ITNCP[Orn]G-NH2; disulfide 1-6), the Potency result in [1], in assay [2], in assay [3], in assay [4], in assay [5] and in assay [7] was “inactive” in each case. For the same compound, the Potency entry in assay [9] and in assay [10] was “inactive” in each case. Further, the call in assay [6] and in assay [8] was inactive.
Turning to `O=C(Cn1c(=O)sc2ccc(Cl)cc21)N1CCN(CCO)CC1`, the Potency result in [1], in assay [2], in assay [3], in [4], in [5] and in assay [7] was “inactive” in each case. Further, the Potency entry in [9] and in assay [10] was “inactive” in each case. The result in [6] and in assay [8] was inactive.
`C[C@]12CC[C@@H]3c4ccc(OC(=O)c5ccccc5)cc4CC[C@H]3[C@@H]1CC[C@@H]2O`: the Potency result in [1], in assay [2], in assay [3], in assay [4], in assay [5] and in assay [7] was “inactive” in each case. The Potency result in assay [9] was “inactive”. Further, the call in assay [6] and in [8] was inactive. For the same compound, the Potency in [10] was 6.01 µM (active).
For the compound `C#CCOc1ccc2c(C)cc(=O)oc2c1`, the Potency entry in [1], in assay [2], in assay [3], in assay [4], in [5] and in assay [7] was “inactive” each time. The Potency entry in assay [9] and in assay [10] was “inactive” each time. Besides, the compound was classed as inactive in [6] and in assay [8].
For `CCC(=O)NS(=O)(=O)c1ccc(-c2c(-c3ccccc3)noc2C)cc1`, the Potency entry in [1], in assay [2], in assay [3], in assay [4], in assay [5] and in [7] was “inactive” in each case. The Potency result in assay [9] and in assay [10] was “inactive” in each case. Further, the compound was called inactive in [6] and in assay [8].
For the compound `CCCCCCCCCCCCCCCC(=O)OC[C@@H](COP(=O)([O-])OCC[N+](C)(C)C)OC(=O)CCCCCCCCCCCCCCC`, the Potency result in assay [1], in assay [2], in assay [3], in assay [4], in assay [5] and in assay [7] was “inactive” throughout. The Potency entry in [9] and in assay [10] was “inactive” throughout. Also, the call in [6] and in assay [8] was inactive.
